By inhibition is commonly meant the share of the control response that was lost under treatment.

Structures are written as SMILES. Screen size: about 110,000 compounds; about 730 (0.66%) were called active. Rule as the data show it: active = inhibition above about 50%; inconclusive = no clear call, values can overlap the other calls; inactive = below that. Only a selection was taken, and actives are over-represented in it overall.

The values that follow come from PubChem BioAssay AID521 (Sanford-Burnham Center for Chemical Genomics, 2006).

For this experiment, the target named is Tyrosine-protein phosphatase non-receptor type 7 (Homo sapiens) (UniProt P35236). Kind of experiment: inhibitors of human HePTP phosphatase, primary screen, biochemical, absorbance, leukemia target (AID 521).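 Also: plate controls were vehicle for no effect and reference inhibitor for full effect.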 The settings on record: recombinant HePTP phosphatase activity, OD absorbance; at 20 µM; hits give high values.
Chain of Tyrosine-protein phosphatase non-receptor type 7 (Homo sapiens) (P35236 whole entry, looked up): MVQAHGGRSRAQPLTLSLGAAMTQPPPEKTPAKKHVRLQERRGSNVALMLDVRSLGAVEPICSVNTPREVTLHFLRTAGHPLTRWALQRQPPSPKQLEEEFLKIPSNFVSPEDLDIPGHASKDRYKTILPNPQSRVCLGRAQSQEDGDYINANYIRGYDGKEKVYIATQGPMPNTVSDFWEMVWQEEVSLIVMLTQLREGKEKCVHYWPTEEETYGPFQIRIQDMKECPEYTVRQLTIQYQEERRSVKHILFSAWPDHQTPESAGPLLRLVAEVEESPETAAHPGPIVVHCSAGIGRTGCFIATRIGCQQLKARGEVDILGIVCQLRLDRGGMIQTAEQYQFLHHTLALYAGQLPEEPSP
Regarding `C=CCN1C(=O)/C(=C\c2cccn2-c2cccc([N+](=O)[O-])c2)C(=O)NC1=S`, the inhibition is 98.9% (active).

Regarding `CCOP(=O)(OCC)C(=C(Cl)Cl)C(C(=O)OC)C(=O)OC`, the inhibition was 11.5% (inactive). As for `C=CCSc1nc2ccccc2c(=O)n1-c1ccccc1OC`, the figure is 11.5% (inactive). As to `CCOc1cc(C=C2C(=O)NC(=O)NC2=O)cc(Br)c1OCCOc1ccccc1C`, the inhibition is 3.9% (inactive).

Take `COc1cccc(CN2CCN(C(=O)COc3ccccc3)CC2)c1OC`: the inhibition was 3.3% (inactive).
